Each structure is given as a SMILES string. The whole screen tested about 310,000 compounds, of which about 14,000 (4.5%) showed an effect of 50% or more. The effect is printed as a negative number. This is one part of a sample in which strong results are shown more often than they occur.
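Note: peak tail current of the secondary pulse compared with the same well before compound.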

human ether-à-go-go-related gene (hERG) potassium channel, sequence (Q12809 whole entry, looked up): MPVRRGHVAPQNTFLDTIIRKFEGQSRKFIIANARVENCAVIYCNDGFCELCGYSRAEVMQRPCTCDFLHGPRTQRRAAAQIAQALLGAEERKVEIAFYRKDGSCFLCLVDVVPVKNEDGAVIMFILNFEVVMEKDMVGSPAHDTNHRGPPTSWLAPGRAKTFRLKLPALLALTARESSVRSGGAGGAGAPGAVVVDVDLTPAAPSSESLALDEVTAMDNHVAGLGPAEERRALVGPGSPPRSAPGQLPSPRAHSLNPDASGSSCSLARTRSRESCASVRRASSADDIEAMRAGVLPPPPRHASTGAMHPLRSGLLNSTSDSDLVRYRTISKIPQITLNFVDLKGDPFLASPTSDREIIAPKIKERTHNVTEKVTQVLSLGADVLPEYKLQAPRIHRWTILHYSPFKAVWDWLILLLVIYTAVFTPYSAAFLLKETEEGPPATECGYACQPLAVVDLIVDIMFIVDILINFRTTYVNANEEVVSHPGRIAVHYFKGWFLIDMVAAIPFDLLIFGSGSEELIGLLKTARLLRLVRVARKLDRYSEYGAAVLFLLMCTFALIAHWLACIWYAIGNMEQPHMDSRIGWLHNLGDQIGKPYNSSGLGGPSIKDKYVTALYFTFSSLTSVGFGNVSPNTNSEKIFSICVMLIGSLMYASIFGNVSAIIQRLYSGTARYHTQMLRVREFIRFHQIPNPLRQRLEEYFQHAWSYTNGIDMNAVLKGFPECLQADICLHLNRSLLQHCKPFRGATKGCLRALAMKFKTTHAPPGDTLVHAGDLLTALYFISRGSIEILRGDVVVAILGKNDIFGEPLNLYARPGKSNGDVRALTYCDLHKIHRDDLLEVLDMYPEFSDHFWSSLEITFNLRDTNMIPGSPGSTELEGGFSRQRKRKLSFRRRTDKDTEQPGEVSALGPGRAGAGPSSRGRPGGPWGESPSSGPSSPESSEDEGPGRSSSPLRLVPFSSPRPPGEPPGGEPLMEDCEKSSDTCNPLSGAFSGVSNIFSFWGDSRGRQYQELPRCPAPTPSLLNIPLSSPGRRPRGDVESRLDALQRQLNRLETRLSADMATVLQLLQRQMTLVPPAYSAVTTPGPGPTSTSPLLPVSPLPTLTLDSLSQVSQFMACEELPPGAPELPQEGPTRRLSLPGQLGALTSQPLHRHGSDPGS

This test has as its target human ether-à-go-go-related gene (hERG) potassium channel (human, UniProt Q12809). Briefly: primary screen, population patch clamp on CHO cells stably expressing hERG; higher = less effect of the substance.
In the case of `Cc1cccc2cc(-c3nc4c(C)cccn4c3NCc3ccco3)c(=O)[nH]c12`, the “hERG current change (%, negative = inhibition) at 10uM” value stood at -11.5%.

Regarding `O=C(COc1ccc(Cl)cc1)Nc1c(-c2cccs2)nc2ccccn12`, the “hERG current change (%, negative = inhibition) at 10uM” value was found to be -14.4%.

As to `CCOc1cc(/C=N/O)ccc1OS(=O)(=O)c1ccc(C)cc1`, the “hERG current change (%, negative = inhibition) at 10uM” value is on record as -5.21%.

As to `Clc1ccc2c(c1)-c1nnc(Br)n1-c1ccccc1S2`, the “hERG current change (%, negative = inhibition) at 10uM” value is given as -52.5%.

Take `COc1cc(C(=O)N2CCC(N3CCCCCC3)CC2)cc(OC)c1OC.O=C(O)C(=O)O`: the “hERG current change (%, negative = inhibition) at 10uM” value was -2.57%.

Consider `O=C(CN1C(=O)NC(Cc2c[nH]c3ccccc23)C1=O)Nc1ccc(F)c(F)c1F` (stereo not drawn), for which the “hERG current change (%, negative = inhibition) at 10uM” value is reported as -5.36%.

With `O=C1CC2(CCN(C(=O)C3CC(=O)N(c4ccccc4)C3)CC2)Oc2ccccc21` (stereo not drawn), the “hERG current change (%, negative = inhibition) at 10uM” value is recorded as -77.4%.

In the case of `Cc1ccc(N2C(=O)C(NC(=O)c3ccccc3)(C(F)(F)F)C3=C2CC(C)(C)CC3=O)cc1` (stereo not drawn), the “hERG current change (%, negative = inhibition) at 10uM” value is given as 7.2%.

With `CCCCSc1nnc([C@@H]2CCCN2C(=O)OC(C)(C)C)o1`, the “hERG current change (%, negative = inhibition) at 10uM” value was -12.2%.

Turning to `O=C(NCC(=O)N1CCCCCC1)c1ccc(Br)cc1`, the “hERG current change (%, negative = inhibition) at 10uM” value is -7.84%.

On to `CCN(CC)S(=O)(=O)c1ccc(N2CCOCC2)c(NS(=O)(=O)c2ccc(C(C)C)cc2)c1`, for which the “hERG current change (%, negative = inhibition) at 10uM” value came to -6.87%.

Turning to `O=C(NCC1CCCO1)c1cccc(Oc2ccccc2)c1` (stereo not drawn), the “hERG current change (%, negative = inhibition) at 10uM” value is on record as -37.5%.

As for `CCOC(=O)c1c(NC(=O)CSc2nnc(Cc3ccccc3)o2)sc(C(C)=O)c1C`, the “hERG current change (%, negative = inhibition) at 10uM” value was -64.8%.

In the case of `O=C(O)c1ccc(COc2ccc3c4c(c(=O)oc3c2)CCC4)o1`, the “hERG current change (%, negative = inhibition) at 10uM” value is on record as 21.4%.

Turning to `CCOc1ccc2c(c1)C(N(CCN1CCOCC1)C(=S)Nc1ccccc1OC)CC(C)(C)O2` (stereo not drawn), the “hERG current change (%, negative = inhibition) at 10uM” value was -24.9%.

Take `COc1cc(/C=C/C(=O)Nc2cc(S(=O)(=O)N3CCOCC3)ccc2N2CCCC2)cc(OC)c1OC`: the “hERG current change (%, negative = inhibition) at 10uM” value is on record as 24%.

Regarding `O=C(CCc1c[nH]c2ccccc12)NCc1ccco1`, the “hERG current change (%, negative = inhibition) at 10uM” value is listed as 32.4%.

As for `COc1ccc([C@H]2CC(=O)C=C(c3cccc(CO)c3)C2)cc1OC`, the “hERG current change (%, negative = inhibition) at 10uM” value was -63.6%.

With `COC(=O)c1ccc(COc2ccc(/C=N/NC(N)=S)cc2)o1`, the “hERG current change (%, negative = inhibition) at 10uM” value is reported as -5.9%.

`COc1ccc(NC(=O)N2C[C@@H]3C[C@@H](C2)c2cccc(=O)n2C3)cc1`: the “hERG current change (%, negative = inhibition) at 10uM” value is 7.74%.

As to `COc1ccc(C)cc1N(CC(=O)N1CCCCCC1)S(C)(=O)=O`, the “hERG current change (%, negative = inhibition) at 10uM” value was 12.2%.

Consider `CCCc1cc(=O)oc2cc(C)cc(OC(C)C(=O)NCC(O)c3ccccc3)c12` (stereo not drawn), for which the “hERG current change (%, negative = inhibition) at 10uM” value is recorded as 7.42%.

Take `Cc1sc2nc(SCC(=O)N3CCN(CCO)CC3)n(-c3ccccc3)c(=O)c2c1C`: the “hERG current change (%, negative = inhibition) at 10uM” value is -3.7%.

Take `CCOc1ccc(CN2CCNC(=O)C2CC(=O)O)cc1` (stereo not drawn): the “hERG current change (%, negative = inhibition) at 10uM” value is 11.1%.

As to `COc1ccc(OC)c(COC(=O)c2cc([N+](=O)[O-])ccc2N2CCOCC2)c1`, the “hERG current change (%, negative = inhibition) at 10uM” value came to -18%.

Take `O=C(CCOc1ccccc1)Nc1ccnn1C1CCN(Cc2ccc(F)cc2)CC1`: the “hERG current change (%, negative = inhibition) at 10uM” value was -59.1%.

Take `CC(C)(/C=N/O)/[N+]([O-])=C/c1ccccc1`: the “hERG current change (%, negative = inhibition) at 10uM” value amounted to 20.1%.

For `O=C(C1CCCN(S(=O)(=O)c2ccccc2)C1)N1CCCCCC1` (stereo not drawn), the “hERG current change (%, negative = inhibition) at 10uM” value is -2.74%.

Regarding `COc1ccc(/C=C/c2c([N+](=O)[O-])c(=O)n(C)c(=O)n2C)c(OC)c1OC`, the “hERG current change (%, negative = inhibition) at 10uM” value amounted to 13%.

Turning to `COc1ccc([C@H]2CC(=O)C=C(c3ccccc3)C2)cc1OC`, the “hERG current change (%, negative = inhibition) at 10uM” value is -3.04%.

On to `O=C(Nc1cc(Cl)ccc1O)C1CC(c2ccccc2O)=NO1` (stereo not drawn), for which the “hERG current change (%, negative = inhibition) at 10uM” value was determined as -5.36%.

In the case of `C=CCn1c(C)cc(C(=O)COC(=O)c2ccc3c(c2)NC(=O)CS3)c1C`, the “hERG current change (%, negative = inhibition) at 10uM” value was 4.69%.

As for `CC(C)(C)c1ccc(C(=O)NCc2ccc(Cl)cc2)cc1`, the “hERG current change (%, negative = inhibition) at 10uM” value is recorded as 12.6%.

Take `COc1ccc(CCNCc2c(OC)ccc3ccccc23)cc1OC.Cl`: the “hERG current change (%, negative = inhibition) at 10uM” value is -44.6%.

In the case of `Cc1occc1-c1nnc(SCC(=O)Nc2ccc(F)cc2)n1Cc1ccccc1`, the “hERG current change (%, negative = inhibition) at 10uM” value is -49.4%.

In the case of `Cc1cccc(NC(=O)CC2c3ccccc3Oc3ccccc32)c1`, the “hERG current change (%, negative = inhibition) at 10uM” value is 18%.

`COc1ccc(CNC(=O)CN2CCN(c3ccccc3)CC2)cc1`: the “hERG current change (%, negative = inhibition) at 10uM” value is 3.65%.

`COCCn1c(SCC(=O)Nc2ccc(OC)cc2)nnc1-c1ccoc1C`: the “hERG current change (%, negative = inhibition) at 10uM” value is on record as -3.58%.

Regarding `CN(CC(N)=O)S(=O)(=O)c1ccc(F)cc1`, the “hERG current change (%, negative = inhibition) at 10uM” value was -15.7%.

For the compound `COc1cc(C(=O)NCc2ccco2)c(Br)c(OC)c1OC`, the “hERG current change (%, negative = inhibition) at 10uM” value came out at -4.22%.

`O=C(Nc1ccncc1)c1cc(S(=O)(=O)N2CCCCC2)ccc1Cl`: the “hERG current change (%, negative = inhibition) at 10uM” value is given as -56.2%.

Turning to `C1CCC(C(CC2CCCCN2)C2CCCCC2)CC1.O=C(O)/C=C\C(=O)O` (stereo not drawn), the “hERG current change (%, negative = inhibition) at 10uM” value is -22.6%.

As for `O=C(C1=C[C@@H](c2ccccc2)C[C@@H](OCCCCO)O1)N1CCN(Cc2ccc3c(c2)OCO3)CC1`, the “hERG current change (%, negative = inhibition) at 10uM” value was -55.2%.

With `Cc1ccc(N2CCN(C3=NC(=O)C(Cc4ccccc4)S3)CC2)cc1` (stereo not drawn), the “hERG current change (%, negative = inhibition) at 10uM” value is reported as -40.1%.

In the case of `CNC(=O)CSc1nnc(-c2ccco2)n1-c1ccc(C)cc1`, the “hERG current change (%, negative = inhibition) at 10uM” value was found to be -49.5%.

(Values after paper PMC4336329 (PLoS ONE, 2015).)
